Among the data in PubChem BioAssay (NCI) are growth values, retold here.

Each structure is given as a SMILES string. About 83,000 compounds went through this panel and 20% of them were active in at least one assay; those are over-represented in the sample as a whole.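 Single-dose data. Exposure time 48 hours. Values below 10 considered active.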 Values without a mark were called inactive. Active and inactive are the calls of the source.

Some test systems named below: DU-145 prostate; K-562 leukemia; MALME-3M melanoma; MDA-MB-231 breast; RXF 393 renal; SF-268 CNS; SF-295 CNS; SF-539 CNS; UACC-257 melanoma; M14 melanoma.
What all share (experiment): NCI-60 one-dose screen, 48 h (100 = growth as untreated, 0 = no growth, -100 = all killed)
Settings in all cases: 10 µM

With `FC(F)(F)c1ccc(-c2cnc(Cl)nc2NC2CCCCCC2)cc1`, the growth is 59.7% in the test on DU-145 prostate; 11.9% in the test with K-562 leukemia; -42.8% (active) in the test with MALME-3M melanoma; 47.4% in the test with MDA-MB-231 breast; 31.3% in the test on RXF 393 renal; 39.4% with SF-268 CNS. Moreover, the growth was -45.6% (active) in the test with SF-295 CNS, 75.1% in the test with SF-539 CNS, -10.3% (active) in the test with UACC-257 melanoma and 21.8% with M14 melanoma.

Regarding `COCCOC(=O)NC(=O)Nc1ccc(/C(=N/O)c2ccc(Cl)cc2)cc1`, the growth in the test with DU-145 prostate was 4.9% (active); with K-562 leukemia it was 6.7% (active); in the test with MALME-3M melanoma it was 90%; in the test on MDA-MB-231 breast, 12.8%; with RXF 393 renal, -13.1% (active); with SF-268 CNS, 43.2%. The growth is -8.84% (active) in the test on SF-295 CNS, 1.64% (active) in the test on SF-539 CNS, 71.6% with UACC-257 melanoma and 3.73% (active) with M14 melanoma.

Take `O=C(NC1CCN(Cc2ccccc2)CC1)c1cc(-c2ccncc2)nc2ccc(Cl)cc12`: the growth in the test on DU-145 prostate is 33.2%; with K-562 leukemia, 13.4%; in the test on MALME-3M melanoma, 56.9%; in the test with MDA-MB-231 breast, 42.3%; with RXF 393 renal, 37.8%; with SF-268 CNS, 24.4%. Moreover, the growth with SF-295 CNS was 14.6%; in the test on SF-539 CNS, 16.4%; with UACC-257 melanoma, -1.44% (active); in the test with M14 melanoma, 16.1%.

Regarding `Cc1nc(Nc2nc3ccccc3o2)nc(-c2cccc([N+](=O)[O-])c2)c1C(=O)Nc1ccc(F)c(Cl)c1`, the growth is 18.6% in the test on DU-145 prostate; 4.49% (active) with K-562 leukemia; 6.18% (active) with MALME-3M melanoma; -17.4% (active) in the test on MDA-MB-231 breast; 29.4% with RXF 393 renal; 11.9% with SF-268 CNS. For the same compound, the growth was -40.7% (active) with SF-295 CNS, 25.7% in the test on SF-539 CNS, -11.3% (active) with UACC-257 melanoma and 15.6% with M14 melanoma.

Consider `CCOC(=O)CNC(=O)Nc1ccc(Oc2ccc(NC(=O)NCC(=O)OCC)cc2)cc1`, for which the growth in the test with DU-145 prostate is 112%; in the test with K-562 leukemia, 105%; with MALME-3M melanoma, 102%; with MDA-MB-231 breast it was 108%; in the test on RXF 393 renal, 91.6%; with SF-268 CNS, 104%. In addition, the growth is 93% in the test on SF-295 CNS, 86.7% with SF-539 CNS, 96.2% with UACC-257 melanoma and 101% in the test with M14 melanoma.

On to `CCn1nc(-c2ccccn2)c2cccnc2c1=S`, for which the growth with DU-145 prostate was 97%; in the test with K-562 leukemia, 35.7%; with MALME-3M melanoma it was 68.4%; in the test with MDA-MB-231 breast, 53.3%; with RXF 393 renal, 110%; with SF-268 CNS, 94.8%. Besides, the growth in the test with SF-295 CNS is 78.1%; with SF-539 CNS, 89.1%; in the test with UACC-257 melanoma, 35.8%; in the test with M14 melanoma it was 65%.

On to `CCCCCCCCCCCCCC[n+]1ccccc1`, for which the growth was -48.6% (active) in the test on DU-145 prostate; 0.808% (active) in the test on K-562 leukemia; -50.8% (active) with MALME-3M melanoma; -62.6% (active) in the test with MDA-MB-231 breast; -69.6% (active) in the test with RXF 393 renal; -37.3% (active) in the test on SF-268 CNS. In addition, the growth with SF-295 CNS is -89.8% (active); in the test on SF-539 CNS, -30.7% (active); with UACC-257 melanoma, -70.8% (active); in the test on M14 melanoma, -33.5% (active).

In the case of `CCCCCCCCCCCCCCCC(=O)N1CCN(C)CC1`, the growth in the test on DU-145 prostate is 87.2%; in the test on K-562 leukemia it was 15.9%; in the test on MALME-3M melanoma it was 90.3%; with MDA-MB-231 breast, 54.7%; in the test on RXF 393 renal, 77%; in the test on SF-268 CNS it was 73.7%. In addition, the growth is 83.7% in the test with SF-295 CNS, 73.9% with SF-539 CNS, 91.8% in the test on UACC-257 melanoma and 80.2% in the test with M14 melanoma.

As to `COC(=O)[C@]12CC[C@@H](C)[C@H](C)[C@@H]1C1=CC[C@@H]3[C@@]4(C)C/C(=N\O)[C@H](O)[C@@]5(C)COC(=C45)C[C@@]3(C)[C@]1(C)CC2`, the growth with DU-145 prostate was -94.8% (active); in the test on K-562 leukemia, -58.4% (active); in the test on MALME-3M melanoma it was -71.1% (active); with MDA-MB-231 breast, -59.3% (active); with RXF 393 renal, -73.4% (active); in the test with SF-268 CNS it was -78.6% (active). The growth was -88.5% (active) with SF-295 CNS, -75.2% (active) with SF-539 CNS, -90.5% (active) in the test with UACC-257 melanoma and -82.3% (active) in the test on M14 melanoma.

With `COc1cc(-c2cc(-c3ccc(C)cc3)nc3nc(N)[nH]c(=O)c23)ccc1Oc1ccnc2cc(Cl)ccc12`, the growth in the test with DU-145 prostate was 87.7%; in the test on K-562 leukemia, 74.4%; in the test on MALME-3M melanoma it was 104%; with MDA-MB-231 breast, 66.6%; in the test on RXF 393 renal, 77.8%; in the test on SF-268 CNS, 77.4%. The growth with SF-295 CNS was 101%; in the test on SF-539 CNS, 103%; with UACC-257 melanoma, 90.1%; in the test on M14 melanoma, 101%.

As for `CC(=O)N(O)c1ccc(/C=C/c2ccccc2)cc1`, the growth is 3.54% (active) in the test on DU-145 prostate; 73.3% in the test with K-562 leukemia; 94% with MALME-3M melanoma; 48.7% in the test on MDA-MB-231 breast; -11% (active) with RXF 393 renal; 12.4% with SF-268 CNS. Also, the growth in the test with SF-295 CNS is -26.7% (active); with SF-539 CNS, 33.6%; in the test with UACC-257 melanoma, -6.82% (active); with M14 melanoma, 46.2%.

For `COc1ccc(S(=O)(=O)Nc2ccc(OCc3nnc(-c4ccc(Cl)cc4)o3)c(F)c2)cc1`, the growth in the test with DU-145 prostate was 76.7%; in the test on K-562 leukemia, 43.2%; in the test on MALME-3M melanoma, 67.8%; in the test with MDA-MB-231 breast, 54.6%; with RXF 393 renal, 63.1%; in the test on SF-268 CNS, 59.9%. The growth with SF-295 CNS was 43.8%; in the test with SF-539 CNS, 70.5%; with UACC-257 melanoma it was 23.3%; in the test on M14 melanoma it was 78%.

In the case of `O=c1cc(CSc2nnc(-c3ccccc3)n2-c2ccc(F)cc2)c2ccc3ccccc3c2o1`, the growth in the test on DU-145 prostate was 109%; with K-562 leukemia, 82.9%; in the test with MALME-3M melanoma, 97%; with MDA-MB-231 breast it was 91.1%; with RXF 393 renal, 108%; in the test on SF-268 CNS it was 93.8%. For the same compound, the growth is 95.9% in the test on SF-295 CNS, 98.7% with SF-539 CNS, 103% in the test with UACC-257 melanoma and 102% in the test with M14 melanoma.
